Screens: PubChem BioAssay, several laboratories
Most compounds without a hit are left out; they make up all but 27% or so of the library.
Cav3 T inh = Cav3.2 calcium influx blockers – cell-based, Fluo-4 calcium fluorescence, FDSS, MLSMR library, primary screen; Voltage-dependent T-type calcium channel subunit alpha-1H (Homo sapiens), O95180; Cav3.2-expressing cells; stronger effect = lower value; B-score at 10 µM; 100,000 tested, 4% active; AID 449739, 2010;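 active = single-dose well whose peak fluorescence ratio is a statistical outlier from its plate by either plate-standardised score or position-corrected B-score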
CYP2C19 activ = human CYP2C19 activators, primary screen, biochemical, luminescence. Cytochrome P450 2C19 (Homo sapiens), P33261. recombinant CYP2C19, luciferin-H EGE luminescence; stronger effect = higher value; 0 = fully inhibited enzyme, 1 = untreated enzyme. activation factor at 5 µM. 96,000 tested, under 10 active. AID 1025, 2008;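 active = activation factor of at least 2 at 5 µM in the primary screen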;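 note: 0 = wells with 2.5 mM tranylcypromine and 1 = vehicle-only wells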
CYP2C19 inhib = blockers of cytochrome P450 2C19 activity – biochemical, luminescence, ADME assay, primary screen; CYP2C19 Supersomes, luciferin-H EGE luminescence, 30 min; P33261; 96,000 tested, 21% active; inhibition, % at 5 µM;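 active = CYP2C19 inhibition above a set limit at 5 µM in the primary screen, cut at about 50% in these data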;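 note: plate controls were negative control wells for no effect and 2.5 mM tranylcypromine positive control for full effect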
CYP2C9 act = human CYP2C9 activators, primary screen, biochemical, luminescence; AID 1024, 2008; Cytochrome P450 2C9 (Homo sapiens), P11712; activation factor at 5 µM; recombinant CYP2C9, luciferin-H conversion; stronger effect = higher value; factor 1 = untreated enzyme, 0 = blocked; 96,000 tested, 1.4% active;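 active = activation factor of 2 or more for CYP2C9 at a 5 µM dose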;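 note: 0 = sulfaphenazole-blocked wells and 1 = vehicle-only wells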
CYP2C9 inh = blockers of cytochrome P450 2C9 activity – biochemical, luminescence, ADME assay, primary screen; AID 777, 2007; CYP2C9 Supersomes, luciferin-H conversion; P11712; inhibition, % at 5 µM; 96,000 tested, 20% active;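 active = blocking of liver enzyme CYP2C9 beyond about 50% at 5 µM, limit read from the data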
* marks the source's active call; other numbers are inactive results; . = no result shown.

SMILES	Cav3 T inh	CYP2C19 activ	CYP2C19 inhib	CYP2C9 act	CYP2C9 inh
C/C(N)=C(/C#N)C(=O)CSc1nnc(Nc2cccc(C)c2C)s1	-0.069	0.3	66*	0.3	66*
CCC(Sc1nc(=O)cc(N)n1CCc1ccccc1)C(=O)Nc1ccccc1C#N (stereo not drawn)	0.096	0.8	20	0.8	24
CCCCCCS(=O)[C@H]1CS(=O)(=O)C[C@@H]1S(=O)CCCCCC (stereo partly drawn)	.	1	4	0.9	7
c1ccc2nc3c(cc2c1)CCCCCC3	-0.1	0.3	66*	0.6	44
Cc1cc(C(=O)N/N=C/c2cc(Br)ccc2OC(=O)c2ccccc2)n[nH]1	.	0.8	23	0.4	61*
COc1ccc(CCNC(=O)CCn2c(SCC#N)nc3ccccc3c2=O)cc1OC	0.21	0.6	42	0.4	60*
CS(=O)c1nc(-c2ccc(Br)cc2)cc(-c2ccccc2)c1C#N (stereo not drawn)	-0.48	0.4	57*	0.2	83*
COc1ccc(NC(=O)CSc2c(C)nn(-c3nnc(C)c(=O)[nH]3)c2C)cc1	0.65	1.1	-12	1	-4
C[C@@H]1CCC[C@]2(O[C@H](CCO)C[C@H](O)[C@H]2O)O1	0.64	.	.	.	.
CCCC(=O)OC1CC(C)N(C(=O)c2ccccc2)c2ccc(C)cc21 (stereo not drawn)	-4.4*	.	.	.	.
C=Cn1ccnc1P(=S)(c1ccc2c(c1)c1ccccc1n2CC)c1nccn1C=C	-5.2*	1	2	0.7	27
COc1ccc2c(c1)C1NC(=S)NC(C)(O2)C1C(=O)Nc1ccccc1C (stereo not drawn)	0.15	1	4	1	1
CCOC(=O)NCc1ccc(S(=O)(=O)Nc2ccc(C)cc2)cc1	-0.57	.	.	.	.
COCCNCCCCOc1c(Cl)cc(C)cc1Br	1.3	0.8	17	1.1	-8
COc1ccc(CCNC(=O)c2ccncc2)cc1OC	0.02	0.4	64*	0.6	43
Cn1c(SCCOc2ccccc2Cl)nnc1-c1ccncc1	-0.7	0	97*	0.4	62*
O=C1CC(O)(c2ccccc2)C(c2ccccc2)=C1c1ccccc1 (stereo not drawn)	-5*	.	.	.	.
CC1(C)Cc2c(sc3c2C2=NCCN2C=N3)CS1	-0.21	1.2	-16	1	-3
O=c1cc2c(nn1Cc1ccc(Cl)cc1Cl)-c1ccccc1CC2	-2.7	0.5	51*	0.3	67*
COC(=O)CN(c1nc(C)cc(OC)n1)S(=O)(=O)c1ccccc1	0.64	0.7	33	1.1	-7
COc1ccc2oc(C)c(C(N)=O)c2c1	0.069	0.9	8	1.1	-7
Cc1nn(-c2ccc(Cl)c(Cl)c2Cl)c(=O)c2ccccc12	-2.7	0.3	71*	0.5	54*
O=C(Nc1ccc2c(c1)CCC2)C1CCCO1 (stereo not drawn)	0.21	.	.	.	.
COC(=O)c1ccc(C(=O)OC)c(NC(=O)COC(=O)C2CC2C)c1 (stereo not drawn)	-1	0.2	78*	0.2	80*
O=C(O)Cn1ncc2c1-c1ccoc1CC2	-1.2	1.2	-19	1.1	-6
SMILES	Cav3 T inh	CYP2C19 activ	CYP2C19 inhib	CYP2C9 act	CYP2C9 inh
COC(=O)[C@@H]1C[C@@]2(Br)c3ccccc3N(S(=O)(=O)c3ccccc3)[C@H]2N1C(=O)OC	1.7	.	.	.	.
COc1ccc(OC2C(=O)N(Cc3ccc(F)cc3)C2c2ccc(OC)c(OC)c2)cc1 (stereo not drawn)	-1.1	0.3	72*	0.4	60*
O=C(NCCc1csc(-c2cccnc2)n1)c1cccc2ccccc12	0.04	0.2	79*	0.1	86*
O=C(CSc1nnc2scc(-c3ccccc3)n12)NCc1ccc2c(c1)OCO2	0.61	0.3	68*	0.9	12
Cc1ccc(S(=O)(=O)Nc2cccc(-c3cn4ccsc4n3)c2)cc1	-1.5	0	100*	0	99*
COc1ccc(NC(=O)CCS(=O)(=O)c2cccc3nonc23)c(OC)c1	0.11	0.6	44	0.9	8
NC(=S)N/N=C/c1ccc(-c2ccc(Cl)c(Cl)c2)o1	-0.076	1	3	0.9	11
COCCCNC(=O)CCc1nc2cccnc2n1Cc1ccccc1	-0.059	0.9	6	0.8	15
